Measurements published in PubChem BioAssay (EPA / NIEHS).
“And” between values parts separate entries of the source, which are not always exact repeats. Equal entries are not always repeated. The source holds several records for some structures; these can differ, active in one and inactive in another. The source made the active and inactive calls. Rule for the calls: active = hit-call score of the fitted dose curve at least 0.9, where 1 is the maximum; inactive = score below 0.9.

Columns and labels:
[1] = read-out: Tissue Factor, F3 (gene 2152); assay: BSK_CASM3C_TissueFactor: BioMAP Diversity Plus: CASM3C Assay for Tissue Factor Biomarker Activity (AID 2283052); conditions: primary human coronary artery smooth muscle cells; actives raise or lower the signal;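 note: cell surface tissue factor protein level read by ELISA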
[2] = read-out: Interferon-gamma inducible Protein 10 (IP10), CXCL10 (gene 3627); assay: BSK_hDFCGF_IP10: BioMAP Diversity Plus: hDFCGF Assay for Interferon-gamma inducible Protein 10 (IP10) Biomarker Activity (AID 2283053); conditions: primary human foreskin fibroblasts; actives raise or lower the signal
Method in brief: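 IP-10 levels, quantified by ELISA, are taken from human foreskin fibroblast cultures 24 h after chemical treatment, with DMSO serving as negative control and baseline for bidirectional analysis.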

[3] = read-out: Urokinase-type plasminogen activator receptor (uPAR), PLAUR (gene 5329); assay: BSK_CASM3C_uPAR: BioMAP Diversity Plus: CASM3C Assay for Urokinase-type plasminogen activator receptor (uPAR) Biomarker Activity (AID 2283054); conditions: primary human coronary artery smooth muscle cells; actives raise or lower the signal;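 note: cell-surface uPAR protein level quantified by ELISA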
[4] = read-out: Vascular cell adhesion molecule 1 (VCAM1), VCAM1 (gene 7412); assay: BSK_CASM3C_VCAM1: BioMAP Diversity Plus: CASM3C Assay for Vascular cell adhesion molecule 1 (VCAM1) Biomarker Activity (AID 2283055); conditions: primary human coronary artery smooth muscle cells; actives raise or lower the signal;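 note: VCAM-1 protein level quantified by ELISA on the cells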
[5] = read-out: Collagen III, COL3A1 (gene 1281); assay: BSK_hDFCGF_CollagenIII: BioMAP Diversity Plus: hDFCGF Assay for Collagen III Biomarker Activity (AID 2283056); conditions: primary human foreskin fibroblasts; actives raise or lower the signal
Method in brief: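 ELISA readout of Collagen III in human dermal (foreskin) fibroblasts, taken 24 h post-treatment. Gain or loss relative to DMSO vehicle fitted in both directions.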

[6] = read-out: Epidermal growth factor receptor (EGFR), EGFR (gene 1956); assay: BSK_hDFCGF_EGFR: BioMAP Diversity Plus: hDFCGF Assay for Epidermal growth factor receptor (EGFR) Biomarker Activity (AID 2283057); conditions: primary human foreskin fibroblasts; actives raise or lower the signal
Method in brief: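 Measured by ELISA: EGFR levels on primary human foreskin fibroblasts 24 h after chemical treatment, analysed relative to DMSO with bidirectional fitting.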

[7] = read-out: Interleukin-8 (IL8), CXCL8 (gene 3576); assay: BSK_hDFCGF_IL8: BioMAP Diversity Plus: hDFCGF Assay for Interleukin-8 (IL8) Biomarker Activity (AID 2283058); conditions: primary human foreskin fibroblasts; actives raise or lower the signal
Method in brief: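 IL-8 levels read by ELISA at 24 hours after dosing human skin fibroblast cultures. Parallel SRB staining assessed overt cytotoxicity, and gain or loss of signal was fitted against DMSO control.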

[8] = BSK_hDFCGF_Proliferation: Cell Proliferation Assessment in the BioMAP Diversity Plus: hDFCGF Assay (AID 2283059); conditions: primary human foreskin fibroblasts;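 note: curves fitted for both rise and fall of signal versus DMSO baseline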
Method in brief: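 This proliferation readout used SRB total-protein staining of human foreskin fibroblasts […], normalized to DMSO with bidirectional curve fitting.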

[9] = read-out: Macrophage colony-stimulating factor (MCSF), CSF1 (gene 1435); assay: BSK_hDFCGF_MCSF: BioMAP Diversity Plus: hDFCGF Assay for Macrophage colony-stimulating factor (MCSF) Biomarker Activity (AID 2283060); conditions: primary human foreskin fibroblasts; actives raise or lower the signal
Method in brief: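 M-CSF levels read by ELISA at 24 h post-dosing in human skin fibroblasts. Parallel cultures stained with SRB assessed cytotoxicity at the same time point; response fitted in both directions against the DMSO baseline.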

[10] = BSK_hDFCGF_SRB: Viability Assessment in the BioMAP Diversity Plus: hDFCGF Assay (AID 2283061); conditions: primary human foreskin fibroblasts;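 note: cells exposed to compound for 24 h before the read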
Method in brief: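 Viability was read as total protein: after 10% TCA fixation, wells were stained with 0.1% sulforhodamine B and read at 560 nm. Primary human foreskin fibroblasts were dosed for 24 h, with bidirectional fitting versus DMSO.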

In the case of `CON(C)C(=O)Nc1ccc(Cl)c(Cl)c1`, the outcome [1] was “inactive”, the outcome [2] was “inactive” and the outcome [3] was “inactive”. The outcome [4] was “inactive”, the outcome [5] was “inactive” and the outcome [6] was “inactive”. For the same molecule, the outcome [7] was “inactive”, the outcome [8] was “inactive” and the outcome [9] was “inactive”. The outcome [10] was “inactive”.
In the case of `CO/C=C(/C(=O)OC)c1ccccc1Oc1cc(Oc2ccccc2C#N)ncn1`, the outcome [1] was “inactive”, the AC50 [2] was 12.1 µM (active) and the outcome [2] was “inactive”. For the same molecule, the outcome [3] was “inactive”, the outcome [4] was “inactive” and the AC50 [5] was 16.9 µM (active) [middle of 4 runs]. The outcome [6] was “inactive”, the outcome [7] was “inactive” and the AC50 [8] was 30.2 µM (active) and 34.3 µM (active) and 25.5 µM (active). For the same molecule, the outcome [8] was “inactive”, the outcome [9] was “inactive” and the outcome [10] was “inactive”.
In the case of `C#CCOS(=O)OC1CCCCC1Oc1ccc(C(C)(C)C)cc1` (stereo unspecified), the outcome [1] was “inactive”, the AC50 [2] was 7.97 µM (active) and the AC50 [3] was 11.2 µM (active). For the same molecule, the outcome [4] was “inactive”, the AC50 [5] was 1.27 µM (active) and the outcome [6] was “inactive”. The AC50 [7] was 15.3 µM (active), the AC50 [8] was 2.73 µM (active) and the AC50 [9] was 4.84 µM (active). The AC50 [10] was 3.73 µM (active).
In the case of `CCNc1nc(Cl)nc(NC(C)C)n1`, the outcome [1] was “inactive”, the outcome [2] was “inactive” and the AC50 [3] was 20 µM (active). The outcome [4] was “inactive”, the outcome [5] was “inactive” and the outcome [6] was “inactive”. The outcome [7] was “inactive”, the outcome [8] was “inactive” and the outcome [9] was “inactive”. The outcome [10] was “inactive”.
In the case of `CCNc1nc(Cl)nc(NCC)n1`, the outcome [1] was “inactive”, the outcome [2] was “inactive” and the outcome [3] was “inactive”. The outcome [4] was “inactive”, the outcome [5] was “inactive” and the outcome [6] was “inactive”. The outcome [7] was “inactive”, the outcome [8] was “inactive” and the outcome [9] was “inactive”. For the same molecule, the outcome [10] was “inactive”.
In the case of `CCCCOC(=O)c1ccccc1C(=O)OCCCC`, the outcome [1] was “inactive”, the AC50 [2] was 13.9 µM (active) and 11.8 µM (active) and the outcome [3] was “inactive”. The outcome [4] was “inactive”, the AC50 [5] was 10.9 µM (active) and the outcome [5] was “inactive”. The outcome [6] was “inactive”, the outcome [7] was “inactive” and the outcome [8] was “inactive”. The AC50 [9] was 12 µM (active), the outcome [9] was “inactive” and the outcome [10] was “inactive”.
For `C=CCC1=C(C)C(OC(=O)C2C(C=C(C)C)C2(C)C)CC1=O` (stereo unspecified), the outcome [1] was “inactive”, the AC50 [2] was 31.7 µM (active) [middle of 4 runs] and the outcome [3] was “inactive”. The AC50 [4] was 32.5 µM (active), the outcome [4] was “inactive” and the AC50 [5] was 21 µM (active) [middle of 4 runs]. For the same molecule, the outcome [6] was “inactive”, the AC50 [7] was 40.3 µM (active) [middle of 4 runs] and the AC50 [8] was 16.5 µM (active) [middle of 4 runs]. For the same molecule, the AC50 [9] was 31.2 µM (active) and 38.4 µM (active) and 29.1 µM (active) and the AC50 [10] was 32.4 µM (active) [middle of 4 runs].
For `CCOP(=S)(OCC)SCn1c(=O)oc2cc(Cl)ccc21`, the outcome [1] was “inactive”, the outcome [2] was “inactive” and the outcome [3] was “inactive”. The outcome [4] was “inactive”, the AC50 [5] was 20 µM (active) and the outcome [6] was “inactive”. The outcome [7] was “inactive”, the AC50 [8] was 15.5 µM (active) and the AC50 [9] was 14.3 µM (active). The outcome [10] was “inactive”.
In the case of `COc1nc(C)nc(NC(=O)NS(=O)(=O)c2ccccc2Cl)n1`, the outcome [1] was “inactive”, the outcome [2] was “inactive” and the outcome [3] was “inactive”. For the same molecule, the outcome [4] was “inactive”, the outcome [5] was “inactive” and the outcome [6] was “inactive”. The outcome [7] was “inactive”, the outcome [8] was “inactive” and the outcome [9] was “inactive”. The outcome [10] was “inactive”.
With `CCCCNC(=O)n1c(NC(=O)OC)nc2ccccc21` the outcome [1] was “inactive”, the AC50 [2] was 33.8 µM (active) and the outcome [3] was “inactive”. The outcome [4] was “inactive”, the outcome [5] was “inactive” and the outcome [6] was “inactive”. For the same molecule, the outcome [7] was “inactive”, the AC50 [8] was 15 µM (active) and the outcome [9] was “inactive”. The outcome [10] was “inactive”.
In the case of `COc1nc(C)nc(NC(=O)NS(=O)(=O)c2ccccc2CCC(F)(F)F)n1`, the outcome [1] was “inactive”, the AC50 [2] was 148 nM (active) and 33.8 µM (active) and 3.97 µM (active) and the outcome [3] was “inactive”. For the same molecule, the outcome [4] was “inactive”, the AC50 [5] was 0.213 µM (active) and the outcome [5] was “inactive”. The outcome [6] was “inactive”, the outcome [7] was “inactive” and the outcome [8] was “inactive”. For the same molecule, the outcome [9] was “inactive” and the outcome [10] was “inactive”.
For `N#CC(CCc1ccc(Cl)cc1)(Cn1cncn1)c1ccccc1` (stereo unspecified), the outcome [1] was “inactive”, the outcome [2] was “inactive” and the outcome [3] was “inactive”. For the same molecule, the outcome [4] was “inactive”, the outcome [5] was “inactive” and the outcome [6] was “inactive”. For the same molecule, the outcome [7] was “inactive”, the AC50 [8] was 1.78 µM (active) and the outcome [9] was “inactive”. For the same molecule, the outcome [10] was “inactive”.
In the case of `CC(Oc1ccc(Cl)cc1Cl)C(=O)O` (stereo unspecified), the outcome [1] was “inactive”, the outcome [2] was “inactive” and the outcome [3] was “inactive”. For the same molecule, the outcome [4] was “inactive”, the outcome [5] was “inactive” and the outcome [6] was “inactive”. For the same molecule, the outcome [7] was “inactive”, the outcome [8] was “inactive” and the outcome [9] was “inactive”. For the same molecule, the outcome [10] was “inactive”.
